Holding throughout (experiment): NCI-60 one-dose screen, 48 h (100 = growth as untreated, 0 = no growth, -100 = all killed)
What all share (conditions): 10 µM unless noted

Experiment [1] has as its system DU-145 prostate.
Experiment [2] concerns K-562 leukemia.
The subject of experiment [3] is MALME-3M melanoma.
The test system of experiment [4] is MDA-MB-231 breast.
Experiment [5] has as its system RXF 393 renal.
The test system of experiment [6] is SF-268 CNS.
Experiment [7] deals with SF-295 CNS.
Experiment [8] concerns SF-539 CNS.
For experiment [9], the system named is UACC-257 melanoma.
Experiment [10] has as its system HCT-15 colon.
In experiment [11] the test system is HT29 colon.
For experiment [12], the system named is SNB-75 CNS.
Experiment [13] deals with SNB-19 CNS.
For experiment [14], the system named is U251 CNS.
Experiment [15] has as its system PC-3 prostate.
Experiment [16] concerns SK-MEL-5 melanoma.
Experiment [17] relates to UACC-62 melanoma.
Experiment [18] deals with LOX IMVI melanoma.
Experiment [19] relates to SK-MEL-28 melanoma.
In experiment [20] the test system is M14 melanoma.

About 83,000 compounds went through this panel and 20% of them were active in at least one assay; those are over-represented in the sample as a whole.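 48-hour exposure, single concentration, 96-well plates; percent growth endpoint where 0 means no net growth. Active: below 10.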 Values without a mark were called inactive. Activity calls are given as the source filed them.

In the case of `CCOC(=O)c1c2c(c(C)n1C)-c1nn(Cc3ccc(OC)cc3)cc1CC2`, the growth in experiment [1] is 106%; in [2] it was 69.1%; in [3], 161%; in experiment [4] it was 98.2%; in [5], 113%; in experiment [6], 103%. Moreover, the growth in experiment [7] is 100%; in [8] it was 111%; in [9] it was 113%; in experiment [10] it was 83.9%; in experiment [11], 79.1%; in [12] it was 103%. The growth in [13] is 95.2%; in [14] it was 96.4%; in experiment [15] it was 66.3%; in experiment [16], 69.6%; in experiment [17] it was 68.9%; in experiment [18], 84.5%. Also, in experiment [19], the growth was 119%.

In the case of `O=C1CC(c2ccc3c(c2)OCO3)Nc2cc3c(cc21)OCO3` (stereo not given), the growth was 15.3% in experiment [1]; 10.2% in experiment [2]; 75.2% in experiment [3]; 24.7% in experiment [4]; -11.2% (active) in experiment [5]; 44% in [6]. Also, the growth in [7] is 7.59% (active); in experiment [8] it was 6.5% (active); in experiment [9], 39.6%; in experiment [10] it was 14%; in experiment [11], 1.47% (active); in experiment [12], 14.3%. For the same compound, the growth in [13] is 28.3%; in experiment [14] it was 7.39% (active); in experiment [15], 17.7%; in [16] it was 1.16% (active); in [17] it was 21%; in experiment [18], 25.3%. Further, the growth in experiment [19] was 65.6%.

In the case of `COc1cc(C(=O)/C=C/c2c(-c3ccc(F)cc3)nc3ncccn23)cc(OC)c1OC`, the growth in experiment [1] is 31.8%; in experiment [2], 17.9%; in experiment [3], 50.7%; in experiment [4], 64.4%; in experiment [5] it was 13.6%; in experiment [6], 51%. Besides, the growth is 56.4% in experiment [7]; 28.5% in [8]; 47% in experiment [9]; 43.5% in experiment [10]; 38.2% in experiment [11]; 59.2% in [12]. For the same compound, the growth is 88.2% in experiment [13]; 48.2% in experiment [14]; 47% in [15]; 30.5% in experiment [16]; 52.2% in [17]; 36.4% in [18]. Further, the growth in experiment [19] is 49.2%.

Consider `Fc1ccc(Nc2nc3nonc3nc2Nc2ccc(F)cc2)cc1`, for which the growth in experiment [1] was 23.8%; in experiment [2], 9% (active); in [3] it was 1.97% (active); in experiment [4] it was -20.5% (active); in experiment [5] it was 9.9% (active); in experiment [6], 18.5%. The growth in [7] was -20.7% (active); in experiment [8] it was -7.76% (active); in experiment [9] it was -13.5% (active); in [10], 6.25% (active); in experiment [11], 2.83% (active); in [12] it was -12.9% (active). For the same compound, the growth in experiment [13] was 23%; in experiment [14], -6.58% (active); in [15], 1.43% (active); in experiment [16], -46.4% (active); in experiment [18] it was 2.74% (active); in experiment [19] it was 4.39% (active).

In the case of `COc1cc2c(O)n(CCCn3ccnc3)c3c4cnc5cccc(c(=O)c3c2cc1OC)c54`, the growth in experiment [1] was 19.2%; in experiment [2], 11.6%; in experiment [3] it was 67.1%; in [4] it was 51.2%; in experiment [5], 39.5%; in [6], 36.4%. The growth in experiment [7] was 21.4%; in experiment [8] it was 22.1%; in experiment [9] it was 45.2%; in experiment [10] it was 95.2%; in experiment [11] it was 33.8%; in [12], 52%. The growth is 33.8% in [13]; 14% in experiment [14]; 28.2% in [15]; 24.9% in experiment [16]; 79.6% in experiment [19].

For the compound `Nc1c(C(=O)c2ccccc2)nnc2ncnn12`, the growth in experiment [1] is 106%; in experiment [2], 97.1%; in experiment [3] it was 107%; in experiment [4], 93%; in [5], 110%; in experiment [6], 102%. Besides, the growth in [7] was 103%; in experiment [8], 117%; in experiment [9], 95.4%; in experiment [10] it was 111%; in [11], 100%; in [12] it was 96.9%. In addition, the growth in experiment [13] was 105%; in [14] it was 95.8%; in [15], 97.9%; in [16] it was 98.6%; in [17] it was 99.7%; in experiment [19] it was 133%.

Turning to `CC(C)OCCCNCC(=O)Nc1ccc(S(=O)(=O)c2ccc(NC(=O)CNCCCOC(C)C)cc2)cc1`, the growth is 113% in experiment [1]; 36.8% in experiment [2]; 99.7% in experiment [3]; 50.9% in [4]; 92.8% in [5]; 106% in experiment [6]. Moreover, the growth in experiment [8] was 79.4%; in experiment [9] it was 106%; in [20], 100%; in experiment [10], 120%; in [11], 27.4%; in experiment [12] it was 85.5%. Also, the growth was 103% in experiment [13]; 85.6% in experiment [14]; 87% in [15]; 82.4% in experiment [16]; 107% in experiment [17]; 78.7% in [18]. For the same compound, in [19], the growth is 99.9%.

Regarding `O=[N+]([O-])c1cccc(/C=C/c2ccccn2)c1`, the growth in [1] was 78.3%; in experiment [2] it was 67.4%; in experiment [3], 114%; in [4], 87.3%; in [5] it was 69.3%; in [6], 76.9%. Also, the growth in [7] is 71.1%; in [8], 68.6%; in experiment [9] it was 102%; in experiment [10], 42.7%; in [12], 58.3%; in experiment [13], 74.5%. The growth in experiment [14] is 38.4%; in experiment [16] it was 79%; in experiment [17] it was 86.1%; in experiment [19] it was 128%.

(Values after PubChem BioAssay (NCI).)
